Source: PubChem
CYP2C9 inhib: human CYP2C9 inhibition | P11712 | CYP2C9 Supersomes, luciferin-H conversion, luminescence | inhibition, % at 5 µM | 96,000 tested, 20% active | AID 777;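 active means blocking of liver enzyme CYP2C9 beyond about 50% at 5 µM, limit read from the data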
CYP2C19 act: increases human CYP2C19 enzyme activity. 96,000 tested, under 10 active. P33261. recombinant CYP2C19, luciferin-H EGE luminescence; stronger effect = higher value; 0 = fully inhibited enzyme, 1 = untreated enzyme. AID 1025. activation factor at 5 µM;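 active means activation factor of at least 2 at 5 µM in the primary screen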;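 further: 0 = wells with 2.5 mM tranylcypromine and 1 = vehicle-only wells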
Cav32 inh: human Cav3.2 channel inhibition, primary screen. Cav3.2-expressing cells, Fluo-4 calcium fluorescence FDSS; stronger effect = lower value. B-score at 10 µM. 100,000 tested, 4% active. O95180;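 active means single-dose well whose peak fluorescence ratio is a statistical outlier from its plate by either plate-standardised score or position-corrected B-score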
CYP2C9 activ: CYP2C9 (human) activation; activation factor at 5 µM; AID 1024; 96,000 tested, 1.4% active; recombinant CYP2C9, luciferin-H conversion, luminescence; stronger effect = higher value; factor 1 = untreated enzyme, 0 = blocked; P11712;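 active means activation factor of 2 or more for CYP2C9 at a 5 µM dose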;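 further: 0 = sulfaphenazole-blocked wells and 1 = vehicle-only wells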
CYP2C19 inh: inhibitors of human CYP2C19; AID 778; inhibition, % at 5 µM; P33261; 96,000 tested, 21% active; CYP2C19 Supersomes, luciferin-H EGE luminescence, 30 min;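 active means CYP2C19 inhibition above a set limit at 5 µM in the primary screen, cut at about 50% in these data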;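 further: plate controls were negative control wells for no effect and 2.5 mM tranylcypromine positive control for full effect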
Numbers without * were called inactive; . = no result given. Hits are enriched below; roughly 27% of the tested compounds scored in any of these assays.

SMILES | CYP2C9 inhib | CYP2C19 act | Cav32 inh | CYP2C9 activ | CYP2C19 inh
Cc1ccc(S(=O)(=O)NC(=O)Nc2ccc(F)cc2)cc1 | . | . | -0.31 | . | .
CC1(c2cc(C(F)(F)F)n3nc(C(=O)O)cc3n2)CC1 | . | . | 0.22 | . | .
O=C(CSc1nnc(-c2ccc(O)cc2)n1Cc1ccco1)c1cccs1 | 78* | 0.3 | 0.027 | 0.2 | 65*
CCOC(=O)CSc1nnc(SCCN2C(=O)c3ccccc3C2=O)s1 | 83* | 0.6 | . | 0.2 | 42
O=C(C1CCCCC1)N1CCN(c2ccccc2F)CC1 | 37 | 0.8 | -0.23 | 0.6 | 20
CCc1nnc(NC(=O)CSc2nnc(C3CCCCC3)n2-c2cccc(Cl)c2)s1 | . | . | -4.3* | . | .
CN(C)S(=O)(=O)c1cccc(C(=O)N2CCc3ccccc32)c1 | 17 | 0.8 | . | 0.8 | 17
COc1ccc(NC(=O)CSc2nc3c(c(-c4cccs4)c2C#N)CN(C)CC3)cc1OC | 64* | 0.5 | -1.4 | 0.4 | 50
O=C(Nc1ccc2oc(-c3ccncc3)nc2c1)c1ccccc1F | 68* | 0.6 | 0.75 | 0.3 | 41
O=C(CCC1COc2ccccc2O1)NC1CCCCC1 (configuration not stated) | 12 | 0.4 | 0.24 | 0.9 | 56*
Cc1ccc(SCC(=O)NCc2cccnc2)cc1 | 27 | 0.8 | -0.038 | 0.7 | 18
COC(=O)C(O)(CC(=O)Nc1cccc(SC)c1)C(F)(F)F (configuration not stated) | 11 | 0.7 | -2 | 0.9 | 32
Cc1ccc(C)c(N2CCN(Cc3nnnn3C3CCCCC3)CC2)c1 | 42 | 0.4 | . | 0.6 | 56*
Fc1ccc2nc3n(c2c1F)CCCCCC3 | 5 | 0.5 | -0.21 | 0.9 | 49
O=C(Cc1ccccc1)Nc1nonc1NC(=O)c1ccccc1 | 70* | 0.7 | 0.21 | 0.3 | 27
C#CCOCCOCCOCCNc1nc(N2CCN(C(=O)C([C@@H](C)CC)n3cc(C(N)COC(=O)C(F)(F)F)nn3)CC2)nc(N2CCN(C(=O)[C@H](CCC(=O)O)n3cc(C(N)CC(C)C)nn3)CC2)n1 (some centres not stated) | . | . | 0.64 | . | .
CC(C)Cc1cc(C(=O)Nc2cc(C(F)(F)F)ccc2Cl)no1 | -170 | 0.9 | 0.077 | 2.7* | 10
COCCN(C(=O)c1csnn1)C(C(=O)NC(C)(C)C)c1cccc(OC)c1 (configuration not stated) | 12 | 0.9 | 0.0029 | 0.9 | 15
COc1ccc(NC(=O)c2ccc(CN3CCN(c4ccccc4)CC3)cc2)cc1OC | 17 | 0.9 | 1.1 | 0.8 | 7
COc1ccccc1OCc1ccc(C(=O)OCC2CCCO2)o1 (configuration not stated) | -16 | 0.2 | 0.18 | 1.2 | 76*
O=C(OCn1ncc(Br)c(Br)c1=O)c1ccccc1Cl | 2 | 0.4 | 0.21 | 1 | 57*
Cc1cc(C)cc(N2CC(c3nc4ccccc4n3C)CC2=O)c1 (configuration not stated) | -36 | 0.9 | 0.14 | 1.4 | 12
O=C(CN1C(=O)c2ccccc2S1(=O)=O)NCCSC1CCCCC1 | 24 | 0.9 | . | 0.8 | 11
CC1(C)CC[C@]2(C(=O)O)CC[C@]3(C)C(=CC[C@@H]4[C@@]5(C)CC[C@H](O)C(C)(C)[C@@H]5CC[C@]43C)[C@@H]2C1 | . | . | 0.047 | . | .
COc1ccc(-c2nnc3sc(-c4ccco4)nn23)cc1OC | 11 | 0.9 | 0.85 | 0.9 | 12
SMILES | CYP2C9 inhib | CYP2C19 act | Cav32 inh | CYP2C9 activ | CYP2C19 inh
COC(=O)c1ccc(NC(=O)CSCc2ccccc2C)cc1 | 92* | 0.1 | -2.8 | 0.1 | 94*
Cc1ccc(C(=O)CSc2ccccn2)cc1 | 43 | 0.2 | 0.16 | 0.6 | 82*
CC1CC(=O)c2cnc(NCC3CCCO3)nc2C1 (configuration not stated) | -9 | 1 | 0.82 | 1.1 | 2
CCOC(=O)C(=CN(CCc1ccccc1)CC(=O)OC)C(=O)OCC | . | . | 0.86 | . | .
Cc1ccc(NC(=O)CSc2nnc(Cn3cnc4ccccc43)o2)cc1 | 65* | 0.6 | -2.5 | 0.4 | 36
O=C(Nc1nccs1)c1ccc(Cl)c(S(=O)(=O)N2CCCCC2)c1 | 53* | 0.3 | -2.9 | 0.5 | 65*
N#Cc1ccccc1NC(=O)c1ccc(-c2ccccc2Cl)o1 | -17 | 1.1 | -0.19 | 1.2 | -6
CCCNS(=O)(=O)c1ccc(OCC(=O)NCCC2=CCCCC2)cc1 | 39 | 0.7 | -0.37 | 0.6 | 34
CC(=O)C1=C(C)NC(SCC(N)=O)=C(C#N)C1c1sccc1C (configuration not stated) | 19 | 0.8 | 0.56 | 0.8 | 17
COc1ccc(NC(=O)c2ccccc2NC(=O)CSc2ccc(Cl)cc2)cc1 | 62* | 0.4 | -1 | 0.4 | 62*
COCCCNC(=O)c1ccccc1SC | -33 | 1.1 | 0.71 | 1.3 | -15
COc1ccccc1OCc1ccc(C(=O)NCc2ccco2)o1 | 24 | 0.2 | 0.2 | 0.8 | 76*
CCN(CC)S(=O)(=O)c1ccc(-c2nnc(SCC(=O)Nc3ccc(OC)c(OC)c3)o2)cc1 | 70* | 0.8 | 1 | 0.3 | 21
CCOC(=O)c1nnn(-c2nonc2N)c1CN(CC)c1ccccc1 | 89* | 0 | -4.8* | 0.1 | 99*
COC(=O)/C=C1/S/C(=N/NC(=O)c2ccccc2C)NC1=O | 78* | 0.9 | 0.51 | 0.2 | 6
CCOc1ccc(OCC)c(S(=O)(=O)N2CCCCC2)c1 | 40 | 0.2 | 0.029 | 0.6 | 81*
CCCOc1nc2c(c(=O)n(C)c(=O)n2C)n1CC | -3 | 0.9 | . | 1 | 8
Cc1cc2ncn(CCOc3ccccc3C#N)c2cc1C | 51* | 0.2 | -0.53 | 0.5 | 77*
Cn1c(=O)[nH]c(=O)c2c1nc(N1CCN(c3ccccc3)CC1)n2CCSc1ncccn1 | 18 | 0.6 | 0.67 | 0.8 | 38
O=C(CCCc1ccccc1)NCc1cccnc1 | 38 | 0.1 | 0.011 | 0.6 | 91*
CCC(C(=O)O/N=C(\N)c1ccccc1)c1ccccc1 (configuration not stated) | 28 | 0.8 | -3.6* | 0.7 | 22
CCOC(=O)C1CCN(C(=O)CSc2nnc(-c3ccco3)n2-c2ccccc2)CC1 | 54* | 0.5 | 1.3 | 0.5 | 53*
O=C(N/N=C/c1cccc(Oc2ccccc2)c1)c1cccc(Br)c1 | 53* | 0.6 | -3.9 | 0.5 | 42
Cc1cccc(C)c1OCC(=O)N/N=C/c1cc2c(cc1[N+](=O)[O-])OCO2 | 36 | 0.5 | -1.6 | 0.6 | 48
O=C(O)CCn1[nH]c(=O)c2ccccc2c1=O | -2 | 1 | 0.51 | 1 | -2
C/C(=N\O)C(=O)OC1CC(C)CCC1C(C)C (configuration not stated) | 96* | 0 | -4.7* | 0 | 96*
O=C(CS(=O)(=O)Cc1ccccc1)Nc1ccccn1 | . | . | 0.31 | . | .
CCCNC(=O)Cn1nc(C(F)(F)F)c2c1CCCC2 | . | . | 0.11 | . | .
